From PubChem BioAssay
Most compounds without a hit are left out; they make up all but 2.4% or so of the library.
FEN1 inh-1: inhibitors of human flap endonuclease 1. Recombinant FEN1 flap cleavage, fluorescence, 15 min. Potency, µM (series often up to 114 µM), for inactives: at the top dose activity change, negative = inhibition, usual class: inhibitors. 0.35% of 390,000 active. AID 588795; note: potency is the fitted concentration of half-maximal effect; % is set by controls: 0 for no effect and ±100 for the full control effect; nearly all actives have a fitted effect of over 65% in size
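Reaction started by adding substrate (50 nM final) to 10 nM enzyme after 15 min room-temperature compound preincubation. Reads at 0 and 15 min, with data normalized and fitted to a four-parameter Hill equation.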
Pol beta inh: DNA polymerase beta (human) inhibition | 1.3% of 340,000 active | AID 485314 | Pol beta primer extension/strand displacement, fluorescence kinetic | Potency, µM (top dose mostly 114 µM), inactives show at the highest dose activity change, negative = inhibition, hits mostly inhibitors; note: potency is the fitted concentration of half-maximal effect; % is set by controls: 0 for no effect and ±100 for the full control effect
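10 nM enzyme + cpd, 15 min RT; start with substrate 50 nM final; read 0 min and after 10 min RT. Corrected, normalized data; 4-parameter Hill curve fit.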
Pol iota inh: inhibitors of human DNA polymerase iota. Pol iota fluorescent replication assay, 10 min. Potency, µM (series often up to 115 µM), inactives show at the top dose activity, negative = inhibition, hits mostly inhibitors. 1% of 390,000 active. AID 588590; note: potency is the fitted concentration of half-maximal effect
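Fluorescent replication assay read twice, at 0 min and 10 min after adding 50 nM (final) substrate. Enzyme (10 nM) and compounds were first incubated 15 min at room temperature; enzyme-free buffer wells were negative controls.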
Pol eta inh-1: inhibitors of human DNA polymerase eta; Q9Y253; recombinant Pol eta, fluorescent DNA replication assay; Potency, µM (titrated, usually from 114 µM), without a hit: top-dose activity change, negative = inhibition, usual class: inhibitors; 1.2% of 390,000 active; AID 588591; note: potency is the fitted concentration of half-maximal effect; % is set by controls: 0 for no effect and ±100 for the full control effect
Target sequence (Q9Y253 whole entry, looked up): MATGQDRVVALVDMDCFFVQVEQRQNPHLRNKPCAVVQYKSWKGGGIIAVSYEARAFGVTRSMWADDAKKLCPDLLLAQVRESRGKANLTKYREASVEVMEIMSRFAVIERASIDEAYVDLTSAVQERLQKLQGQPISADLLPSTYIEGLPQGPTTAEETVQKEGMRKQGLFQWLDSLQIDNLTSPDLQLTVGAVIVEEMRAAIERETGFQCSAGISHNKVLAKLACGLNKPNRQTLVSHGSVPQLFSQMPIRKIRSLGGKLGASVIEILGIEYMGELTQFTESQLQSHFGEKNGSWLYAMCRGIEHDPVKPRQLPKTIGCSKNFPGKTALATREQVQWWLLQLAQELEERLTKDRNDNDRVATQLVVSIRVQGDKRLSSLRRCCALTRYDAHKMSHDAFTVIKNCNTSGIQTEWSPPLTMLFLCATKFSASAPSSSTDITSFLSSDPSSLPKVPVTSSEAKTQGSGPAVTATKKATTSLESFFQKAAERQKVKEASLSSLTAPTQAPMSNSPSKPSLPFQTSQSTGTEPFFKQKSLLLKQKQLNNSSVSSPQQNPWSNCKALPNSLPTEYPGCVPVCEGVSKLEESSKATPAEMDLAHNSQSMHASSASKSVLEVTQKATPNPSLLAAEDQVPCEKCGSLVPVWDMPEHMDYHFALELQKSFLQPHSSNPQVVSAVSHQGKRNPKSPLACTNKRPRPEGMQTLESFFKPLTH
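Fluorescent replication assay: 50 nM final substrate added after a 15 min room-temperature compound preincubation with 10 nM enzyme. Signal taken at 0 min and again at 10 min.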
TDP1 block: inhibitors of human tyrosyl-DNA phosphodiesterase TDP1; AID 485290; 0.28% of 350,000 active; Potency, µM (titrated, usually from 130 µM), inactives show at the highest dose activity change, negative = inhibition, most hits filed as inhibitors; recombinant TDP1, AlphaScreen DNA substrate cleavage; note: potency is the fitted concentration of half-maximal effect; % is set by controls: 0 for no effect and ±100 for the full control effect; nearly all actives have a fitted effect of over 40% in size
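Compounds were preincubated with Tdp1 (1 nM final) for 15 min at room temperature before substrate (15 nM final) started a 5 min reaction; beads (10 ug/ml final) were then added for 10 min before AlphaScreen detection.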
Pol kappa inh-1: DNA polymerase kappa (human) inhibition; Q9UBT6; purified Pol kappa, fluorescent DNA synthesis assay, 10 min; Potency, µM (titrated, usually from 107 µM), without a hit: top-dose activity, negative = inhibition, actives largely listed as inhibitors; 0.53% of 400,000 active; note: potency is the fitted concentration of half-maximal effect; % is set by controls: 0 for no effect and ±100 for the full control effect
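Kinetic fluorescence readout at 0 and 10 min followed reaction start with substrate at 50 nM final. Beforehand, enzyme (10 nM Pol kappa) stood 15 min with compound at room temperature; buffer-only wells were negative controls.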
PGK validate: validation of Trypanosoma brucei phosphoglycerate kinase inhibitors; shares compounds with Pol kappa inh-1; TbPGK coupled GAPDH assay, Kinase-Glo luminescence; Potency, µM (series often up to 57.5 µM), for inactives: at the highest dose activity change, negative = inhibition, hits mostly inhibitors; 79% of 500 active; AID 686980; note: potency is the fitted concentration of half-maximal effect; % is set by controls: 0 for no effect and ±100 for the full control effect; nearly all actives have a fitted effect of over 65% in size
POLI cherry-pick: Inhibitors of human DNA polymerase iota, confirmation; shares compounds with Pol kappa inh-1; Pol iota primer extension, TAMRA/BHQ fluorescence; Potency, µM, actives largely listed as inhibitors; 77% of 1,500 active; AID 720496; note: potency is the fitted concentration of half-maximal effect
GALK inh confirm: galactokinase (human) inhibition, confirmation. 70% of 150 active. AID 2015. Potency, µM (doses to about 115 µM), for inactives: top-dose activity, negative = inhibition, actives largely listed as inhibitors. shares compounds with Pol eta inh-1. purified GALK, Kinase-Glo ATP depletion luminescence
Redox cycling: redox cycling activity in phenol red-HRP assay. shares compounds with Pol eta inh-1. Phenol red-HRP H2O2 redox cycling, absorbance 600 nm. Potency, µM (doses to about 115 µM), inactives show at the top dose activity change, negative = H2O2 signal, hits mostly inhibitors. 40% of 150 active
HEK293 viability: counter-screen for GALK inhibitors: HEK293 cell cytotoxicity; shares compounds with Pol eta inh-1; HEK-293 viability, ATP luminescence (CellTiter-Glo), 24/48 h; Potency, µM (series often up to 46.1 µM), without a hit: at the highest dose activity change, negative = cytotoxicity, usual class: inhibitors; 10% of 170 active; note: potency is the fitted concentration of half-maximal effect; % is set by controls: 0 for no effect and ±100 for the full control effect
Pol kappa inh-2: confirmation of human DNA polymerase kappa inhibitors; shares compounds with Pol eta inh-1; purified Pol-kappa, fluorescent strand-displacement substrate; Potency, µM, most hits filed as inhibitors; 76% of 920 active; note: potency is the fitted concentration of half-maximal effect
Pol eta inh-2: confirmation of human DNA polymerase eta inhibitors. shares compounds with Pol eta inh-1. Pol eta primer extension, TAMRA/BHQ fluorescence, 10 min. Potency, µM, usual class: inhibitors. 64% of 2,600 active; note: potency is the fitted concentration of half-maximal effect
FEN1 inh-2: FEN1 inhibition, cherry-pick retest. shares compounds with FEN1 inh-1. FEN1 flap cleavage, TAMRA/BHQ2 fluorogenic DNA substrate. Potency, µM, most hits filed as inhibitors. 79% of 880 active. AID 720498; note: potency is the fitted concentration of half-maximal effect; nearly all actives have a fitted effect of over 60% in size
Numbers without * were called inactive; ? = inconclusive; / = no result given; ! = not active in a repeat; [ ] = another dose, or the depositor's remark. Calls come from the whole dose curve; as a rule, active = well fitted curve in the direction sought with a large enough effect; inconclusive = small, poorly fitted or top-dose-only effect, or another doubt; inactive = no such curve, though single readings can be large; an effect the other way counts as inactive or inconclusive.

SMILES	FEN1 inh-1	Pol beta inh	Pol iota inh	Pol eta inh-1	TDP1 block	Pol kappa inh-1	POLI cherry-pick	Pol eta inh-2	FEN1 inh-2	others
COc1cc2cncnc2cc1OCCCCC(N)=O	-14%	/	-23%	/	/	-4%	/	/	/
O=C(O)c1cc(N2N=C(C(F)(F)F)/C(=C/C=C/c3ccco3)C2=O)ccc1Cl	3.2µM*	0.63µM*	1.1µM*	-99%	-3%	1.1µM*	0.75*	0.67*	3.8*	PGK validate=0.58µM*;Pol kappa inh-2=0.12*
CC(C)=CCC1=C(OCC(=O)O)C(=O)c2ccccc2C1=O	?	?	?	22µM*	0%	-2%	38*	27*	38*	GALK inh confirm=38µM*;Redox cycling=12µM*;HEK293 viability=-28%
Cc1cccc(NC(=O)CN2C(=O)N/C(=C\c3ccc(-c4cccc(C(=O)O)c4)o3)C2=O)c1	?	?	?	?	/	?	67*	27*	76*
CCOc1ccc(NC(=O)COC(=O)c2ccccc2OCC(=O)N(C)C)cc1	12%	/	24%	/	/	2%	/	/	/
C(=Nc1ccc2ccccc2n1)c1ccccn1	6%	/	-2%	/	/	2%	/	/	/
CN(C)c1ccc(N=Nc2ccc(C(=O)O)cc2)cc1	?	10µM*	11µM*	3.5µM*	/	32µM*	21*	4.3*	38*
COc1ccc2[nH]c3c(=O)n(CCCCC(=O)NCCN4CCCC4)c(=S)[nH]c3c2c1	?	-24%	?	-18%	-1%	?	/	/	?
COc1ccc(Cn2c(C)nc3c(c2=O)c2nc4ccccc4nc2n3Cc2ccco2)cc1	40µM*	/	3.2µM*	8.9µM*	/	35µM*	13*	30*	?
CC(C)Cc1nn2c(=O)cc(COC(=O)c3ccccc3NC(=O)c3cccs3)nc2s1	-1%	0%	-17%	0%	-1%	-7%[60.1 µM]	/	/	/
COc1ccc2[nH]cc(CCNc3cc(-c4ccccc4C(F)(F)F)ncn3)c2c1	/	/	/	/	6%[56.1 µM]	-2%[60.1 µM]	/	/	/
O=C1CC(=O)NC(SCC(=O)Nc2ccccc2[N+](=O)[O-])=N1	?	?	2.8µM*	5.6µM*	/	40µM*	12*	6*	?	PGK validate=10µM*
Cc1cc[n+](-c2[nH]c(=O)sc2/C=N/N=C(\[O-])c2ccccc2)cc1	-32%	14µM*	25µM*	?	40µM*	?	38*	27*	67*
O=c1c2c(nc3n1CCCCC3)sc1c(O)c(Br)ccc12	-16%	0%	?	7%	-3%	-17%	/	/	/
Cc1cc(=O)oc2c(CN3CCCC3)c(O)c(Cl)cc12	3%	?	-19%	?	/	-24%	/	/	/
NS(=O)(=O)c1ccc(N/N=C/c2ccc(O)c(O)c2O)c([N+](=O)[O-])c1	10µM*	1.3µM*	2.8µM*	2.5µM*	-10%	10µM*	17*	15*	15*
CN1/C(=C\C=C2/SC(=S)NC2=O)C(C)(C)c2ccccc21	?	22µM*	28µM*	79µM*	6%	45µM*	75*	76*	67*	Pol kappa inh-2=38*
O=C(O)CC(CCc1ccccc1)OC1OC(CO)C(O)C(O)C1O (stereo not given)	7.9µM*	0.71µM*	1.8µM*	0.79µM*	/	2µM*	2.7*	11*	27*	PGK validate=?;GALK inh confirm=53µM*;Redox cycling=-4%;HEK293 viability=9%
COc1ccccc1NS(=O)(=O)c1cc(NC(=O)c2ccc(NC(C)=O)cc2)ccc1N1CCOCC1	-2%	/	13%	-25%	/	-4%	/	/	/
CC(=O)NC(CCC(=O)O)C(=O)O (stereo not given)	15%	/	-14%	-7%	-7%	-18%	/	/	/
Nc1ccc(C(=O)N(CCO)CCO)cc1	-11%	-10%	-7%	-4%	-2%	-9%	/	/	/
CCOC(=O)c1cc2c(=O)n3ccccc3nc2n(Cc2ccco2)c1=NC(=O)c1cccc(OC)c1	-10%	-18%	24%	-3%	-3%	-6%	/	/	/
Oc1ccc(/C=N/N=C(c2ccccc2)c2ccccc2)c(O)c1O	?	2.8µM*	?	3.2µM*	2%	?	11*	43*	48*
CN(C)c1ccc(CNC(=O)CCC(=O)N2Cc3ccccc3Oc3ncccc32)cc1	14%	14%	4%	-14%	-2%	-7%	/	/	/
O=C(O)c1ccccc1NS(=O)(=O)c1ccc(N/N=C/c2ccc(O)c(O)c2)c([N+](=O)[O-])c1	28µM*	/	7.9µM*	2.5µM*	/	32µM*	27*	30*	48*	PGK validate=10µM*;Pol kappa inh-2=17*
O=C(O)CS(=O)(=O)c1ccc(Oc2ccc(S(=O)(=O)CC(=O)O)cc2)cc1	3%	-37%	59%	-17%	6%	-15%	/	/	/
